Inconclusive results are not listed. Activity calls are given as the source filed them. Calls follow the shape of the dose curve; as a rule, active = well fitted inhibition curve with a large enough effect; inconclusive = small, poorly fitted or top-dose-only effect; inactive = flat fitted curve, though single readings scatter.
Assay: qHTS profiling for inhibitors of Plasmodium falciparum proliferation (AID 504749); also: nearly all actives have a fitted effect of over 60% in size
Details: P. falciparum in erythrocytes, SYBR Green DNA, 72 h
Outline: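 In a 72 h erythrocytic culture (37 C, humidified, 5% CO2) at 2.5% hematocrit and 0.3% starting parasitemia, compounds were tested; SYBR Green I in detergent lysis buffer stained parasite DNA overnight.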
Potency is read from the fitted curve at half-maximal effect.

Compound | Potency (parasite line A) | Potency (parasite line B)
CCCCCCCCCCCCCC[N+](C)(C)Cc1ccccc1 | 4.47 µM (active) | 7.94 µM (active)
Cc1ccc2c(Br)cc(Br)c(O)c2n1 | – | 12.6 µM (active)

From PubChem BioAssay (NCATS)
